The values below come from PubChem BioAssay.

Assay [1] can be described thus: E. coli DRC41 culture turbidity changes, primary screen, E. coli filamentation inducer project, strain DRC41, OD650, 48 h (AID 1152).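 Note: E. coli MC1000 strain DRC41 lacking acrAB efflux pump and sulA.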 As to conditions: E. coli DRC41 (acrAB sulA), higher = more signal, called active from +8 up or from −8 down.
Assay [2] is described as follows: small-molecule binders of probe aLefty1, primary screen, biochemical, small-molecule microarray, 635/667 nm fluorescence (AID 1153).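 Note: score merges spot fluorescence with signal-to-noise ratio from the scanned slide images.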 As to conditions: higher = more signal.
Assay [3] is described as follows: PSAC antagonists in infected red cells, primary screen, cell-based, P. falciparum Indochina, OD700, 1 h (AID 1154). The note with it: P. falciparum Indochina infected RBC osmotic lysis, higher = more signal, called active from +8 up or from −8 down.
Assay [4] is described as follows: PSAC antagonists in infected red cells, primary screen, cell-based, P. falciparum Indochina, OD700, 2 h (AID 1155).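 Note: lysis reports solute entry through the parasite surface anion channel PSAC; channel blockers reduce lysis of infected cells.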 The note with it: P. falciparum Indochina infected erythrocytes, osmotic lysis OD700; higher = more signal, called active from +8 up or from −8 down.
Assay [5] in a line: osmotic lysis modulators in infected erythrocytes, primary screen, PSAC antagonist project, cell-based, P. falciparum Indochina, OD700, 3 h (AID 1156). As to conditions: higher = more signal, called active from +8 up or from −8 down.
The nature of assay [6]: PSAC antagonists in infected red cells, primary screen, cell-based, P. falciparum Indochina, OD700, 18 h (AID 1157). The note with it: P. falciparum Indochina infected erythrocytes, osmotic lysis OD700, 18 h; higher = more signal, called active from +8 up or from −8 down.
Assay [7] is described as follows: modulators of S6 phosphorylation in cells, primary screen, cell-based, A549, cytoblot, luminescence, serum-stimulated (AID 1158).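 Note: serum-stimulated A549 lung adenocarcinoma cells; signal is phosphorylated S6 detected by cytoblot immunostaining with HRP secondary.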 The note with it: A549 phospho-S6 cytoblot, 5 h, higher = more signal.
The target of assay [8] is NADPH oxidase 2 (Homo sapiens) (UniProt P04839). Put plainly: NOX2-dependent H2O2 signal modulators, primary screen, NOX inhibitor project, cell-based, HEK293-NOX2, PMA-stimulated, Amplex Red fluorescence (AID 1159). Note: test concentration not given here. The note with it: 45 min, higher = more signal, called active from +8 up or from −8 down.
Assay [9] has as its target NADPH oxidase 4 (Homo sapiens) (UniProt Q9NPH5). Put plainly: NOX4-dependent H2O2 signal modulators, primary screen, NOX inhibitor project, cell-based, HEK293-NOX4, tetracycline-induced, Amplex Red fluorescence (AID 1160). As to conditions: 45 min, higher = more signal, called active from +8 up or from −8 down.
For assay [10], the target named is NADPH oxidase 5 (Homo sapiens) (UniProt Q96PH1). In words: NOX5-dependent H2O2 signal modulators, primary screen, NOX inhibitor project, cell-based, HEK293-NOX5, Amplex Red fluorescence (AID 1161). As to conditions: HEK293-NOX5, ionomycin, 45 min, higher = more signal.
Assay [11] can be described thus: A549 cell viability effects, profiling panel, calcein-AM fluorescence, 48 h, basal (AID 1162). Note: test concentration not given here. As to conditions: higher = more signal.
A short description of assay [12]: adipocyte viability effects, profiling panel, cell-based, 3T3-L1 adipocytes, calcein-AM fluorescence, 48 h, basal (AID 1163). Note: test concentration not given here. The note with it: 3T3-L1 adipocytes viability, higher = more signal.
The nature of assay [13]: HepG2 cell viability effects, profiling panel, calcein-AM fluorescence, 48 h, basal (AID 1164). Note: test concentration not given here. As to conditions: higher = more signal.
The nature of assay [14]: MM1S cell viability effects, profiling panel, calcein-AM fluorescence, 48 h, basal (AID 1165).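 Note: viability of MM1S multiple myeloma cells under basal unstimulated conditions; test concentration not given here.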 As to conditions: higher = more signal.
Assay [15] can be described thus: basal RPMI8226 viability, no added stimulus, profiling panel, cell-based, calcein-AM fluorescence, 48 h, PK04 Diversity Set (AID 1166).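 Note: cells grown under basal conditions without added stimulus; test concentration not given here.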 As to conditions: RPMI8226 myeloma viability, higher = more signal.
Assay [16] in a line: basal HepG2 mitochondrial membrane potential changes, profiling panel, cell-based, JC-1 fluorescence, 24 h, 100 nL compound (AID 1167). Note: test concentration not given here. As to conditions: higher = more signal.
Assay [17] is described as follows: basal 3T3-L1 adipocyte mitochondrial potential changes, profiling panel, cell-based, JC-1 fluorescence, 3T3-L1 adipocytes, 24 h, 100 nL compound (AID 1168). Note: test concentration not given here. As to conditions: JC-1 mitochondrial fluorescence, higher = more signal, called active from +8 up or from −8 down.
The nature of assay [18]: basal RPMI8226 mitochondrial membrane potential changes, profiling panel, cell-based, JC-1 fluorescence, 24 h, 100 nL compound (AID 1169). Note: test concentration not given here. The note with it: RPMI8226 myeloma, JC-1 mitochondrial potential fluorescence, higher = more signal.
Assay [19] in a line: basal MM1S mitochondrial membrane potential changes, profiling panel, cell-based, JC-1 fluorescence, 24 h, 100 nL compound (AID 1170). Note: test concentration not given here. As to conditions: higher = more signal.
A short description of assay [20]: A549 lung cancer cell viability effects, profiling panel, resazurin fluorescence, 24 h, PK04 Diversity Set (AID 1171). Note: test concentration not given here. As to conditions: higher = more signal, called active from +8 up or from −8 down. On the technique in general: The colour change of resazurin is a common sign of viable cells or microbes.

Calls of active or inactive are those of the source.

NADPH oxidase 2 (Homo sapiens), sequence (P04839 whole entry, looked up): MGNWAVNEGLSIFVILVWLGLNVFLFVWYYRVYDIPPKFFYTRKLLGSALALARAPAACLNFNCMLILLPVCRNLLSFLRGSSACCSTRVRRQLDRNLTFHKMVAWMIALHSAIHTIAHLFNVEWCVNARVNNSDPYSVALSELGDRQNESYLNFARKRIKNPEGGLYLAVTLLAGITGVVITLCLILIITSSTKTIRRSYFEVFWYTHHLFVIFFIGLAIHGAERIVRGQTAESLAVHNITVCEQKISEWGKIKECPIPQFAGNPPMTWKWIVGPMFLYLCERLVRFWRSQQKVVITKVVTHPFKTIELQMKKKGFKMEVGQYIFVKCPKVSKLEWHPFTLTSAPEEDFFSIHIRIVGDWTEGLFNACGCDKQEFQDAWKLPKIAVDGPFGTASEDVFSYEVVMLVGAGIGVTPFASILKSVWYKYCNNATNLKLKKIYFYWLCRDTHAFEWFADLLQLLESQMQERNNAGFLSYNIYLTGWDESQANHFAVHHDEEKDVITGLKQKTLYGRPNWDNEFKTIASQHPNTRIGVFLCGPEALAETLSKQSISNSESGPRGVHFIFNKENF
NADPH oxidase 5 (Homo sapiens), sequence (Q96PH1 whole entry, looked up): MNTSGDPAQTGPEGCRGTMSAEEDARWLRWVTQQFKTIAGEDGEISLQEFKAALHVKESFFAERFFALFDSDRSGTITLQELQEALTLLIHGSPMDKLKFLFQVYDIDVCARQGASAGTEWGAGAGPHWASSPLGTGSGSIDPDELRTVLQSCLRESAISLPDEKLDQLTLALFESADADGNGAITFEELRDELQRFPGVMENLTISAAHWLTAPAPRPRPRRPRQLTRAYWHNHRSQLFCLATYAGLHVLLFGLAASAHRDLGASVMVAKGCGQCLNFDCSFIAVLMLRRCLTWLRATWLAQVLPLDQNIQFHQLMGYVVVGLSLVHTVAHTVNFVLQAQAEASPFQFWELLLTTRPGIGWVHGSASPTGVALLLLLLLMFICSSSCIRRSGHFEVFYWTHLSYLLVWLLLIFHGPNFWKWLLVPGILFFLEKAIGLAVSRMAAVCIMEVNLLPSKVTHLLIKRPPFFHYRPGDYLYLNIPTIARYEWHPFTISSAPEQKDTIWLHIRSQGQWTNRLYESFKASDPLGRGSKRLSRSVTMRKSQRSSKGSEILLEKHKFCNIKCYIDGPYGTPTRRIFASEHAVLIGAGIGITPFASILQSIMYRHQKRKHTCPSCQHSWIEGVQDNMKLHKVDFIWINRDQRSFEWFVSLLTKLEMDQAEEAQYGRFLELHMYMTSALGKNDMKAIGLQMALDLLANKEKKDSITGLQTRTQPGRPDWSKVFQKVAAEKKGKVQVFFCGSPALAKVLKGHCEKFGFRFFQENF
NADPH oxidase 4 (Homo sapiens), sequence (Q9NPH5 whole entry, looked up): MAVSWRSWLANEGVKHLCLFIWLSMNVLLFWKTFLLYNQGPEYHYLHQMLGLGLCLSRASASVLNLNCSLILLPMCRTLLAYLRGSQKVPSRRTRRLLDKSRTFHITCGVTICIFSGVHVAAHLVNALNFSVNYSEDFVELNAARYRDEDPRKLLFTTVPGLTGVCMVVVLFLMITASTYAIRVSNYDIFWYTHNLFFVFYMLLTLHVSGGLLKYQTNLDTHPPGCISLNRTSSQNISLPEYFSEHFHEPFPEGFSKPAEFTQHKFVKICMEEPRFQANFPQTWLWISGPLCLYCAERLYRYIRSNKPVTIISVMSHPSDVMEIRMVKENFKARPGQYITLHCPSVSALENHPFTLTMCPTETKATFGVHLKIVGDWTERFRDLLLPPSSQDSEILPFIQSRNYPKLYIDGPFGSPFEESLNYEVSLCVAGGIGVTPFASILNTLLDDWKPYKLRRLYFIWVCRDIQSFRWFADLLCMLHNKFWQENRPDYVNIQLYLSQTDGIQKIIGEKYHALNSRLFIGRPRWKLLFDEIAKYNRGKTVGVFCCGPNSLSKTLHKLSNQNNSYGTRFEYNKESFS

With `O=C1C2C=CC(C(O)CCc3ccccc3)N(Nc3ccccc3)C2C(=O)N1c1ccccc1` (stereo not given), the z-score in [1] is -1.7 (inactive); in assay [3] it was 1.9 (inactive); in assay [4], 1.32 (inactive); in assay [5] it was 0.624 (inactive); in assay [6] it was 1.42 (inactive); in assay [7], -1.06. Further, the z-score in [8] is -1.26 (inactive); in [9] it was -5.33 (inactive); in [10], -1.45; in [11] it was -1.22; in assay [12], -1.12; in assay [13], 0.203. Moreover, the z-score in assay [14] is -0.46; in assay [15] it was 0.198; in assay [16] it was -2.35; in assay [17], -0.727 (inactive); in assay [18] it was -0.278; in assay [19] it was -0.174. For the same molecule, the z-score in assay [20] was -0.424 (inactive). Moreover, the composite z-score in assay [2] was 0.767.
For the molecule `CC(C)N1C(=O)c2ccccc2[C@](C)(C(=O)NCCCN(C)C)[C@@H]1c1ccc(CO)cc1`, the z-score in assay [1] is 0.0259 (inactive); in [3], 2.5 (inactive); in assay [4] it was 0.347 (inactive); in assay [5], 0.766 (inactive); in assay [6] it was 0.4 (inactive); in assay [7] it was 0.564. Besides, the z-score in assay [8] is 0.288 (inactive); in assay [9], 0.893 (inactive); in assay [10] it was 1.15; in [11], 0.415; in assay [12] it was 0.302; in [13], 0.446. The z-score is -0.0937 in assay [14]; -0.384 in assay [15]; 0.861 in assay [16]; -0.253 (inactive) in assay [17]; -0.13 in [18]; 0.413 in assay [19]. The z-score in assay [20] is 0.565 (inactive). This molecule came in with a composite z-score in assay [2] of 0.0201.
Take `COC(=O)c1c2oc(c1C(=O)OC)C(=O)N[C@H](Cc1ccccc1)Cn1nncc1C1(CCCCC1)NC(=O)N[C@H](CO)CC2`: the z-score in assay [1] is 1.74 (inactive); in [3], 5.12 (inactive); in [4], 1.58 (inactive); in assay [5], 0.52 (inactive); in assay [6] it was 0.628 (inactive); in assay [7] it was 0.14. Moreover, the z-score is -2.86 (inactive) in assay [8]; -2.14 (inactive) in assay [9]; -3.47 in [10]; 0.876 in [11]; 0.0786 in assay [12]; 0.8 in assay [13]. The z-score is -1.1 in assay [14]; 0.358 in assay [15]; 3.8 in [16]; -0.413 (inactive) in [17]; -0.65 in [18]; -0.936 in [19]. Further, the z-score in [20] was 0.286 (inactive). The molecule also returned a composite z-score in [2] of -0.237.
Take `C=C(COC)C(=O)CC[C@@H](OC(=O)c1ccccc1-c1ccccc1C(=O)O)c1ccc(CO)o1`: the z-score in [1] was -0.448 (inactive); in [3] it was 0.508 (inactive); in [4] it was 0.802 (inactive); in assay [5], -2.11 (inactive); in assay [6], 0.698 (inactive); in [7], -1. The z-score in [8] is -3.41 (inactive); in assay [9] it was -1.58 (inactive); in assay [10], -3.07; in assay [11], -1.46; in assay [12], -0.736; in assay [13], -2.67. In addition, the z-score in assay [14] was -1.69; in assay [15], -0.883; in assay [16], -2.74; in assay [17] it was 0.429 (inactive); in [18], -0.323; in assay [19] it was -0.857. The z-score in [20] was -1.03 (inactive). Moreover, in assay [2], the composite z-score was -0.0032.
As to `C=CCCN(CC#C[C@H]1Oc2ccccc2S(=O)(=O)N2CCC[C@@H]12)S(=O)(=O)c1ccc(C)cc1`, the z-score in [1] is -1.88 (inactive); in [3] it was 3.75 (inactive); in assay [4] it was 0.451 (inactive); in assay [5] it was 0.123 (inactive); in [6] it was 0.182 (inactive); in assay [7], -0.23. The z-score is 0.744 (inactive) in assay [8]; -1.54 (inactive) in assay [9]; -0.909 in assay [10]; 0.436 in assay [11]; -0.257 in assay [12]; -0.383 in assay [13]. Also, the z-score is -3.21 in [14]; -1.77 in assay [15]; 0.825 in [16]; -0.184 (inactive) in [17]; -0.972 in assay [18]; -1.5 in [19]. Further, in assay [20], the z-score was 0.967 (inactive). Besides, the composite z-score in assay [2] amounted to 0.0443.
For `Cc1ccc(S[C@]2(C(=O)NCC(F)(F)F)CC(=O)N(C3Cc4ccccc4C3)[C@@H]2c2ccc(CO)cc2I)cc1`, the z-score in assay [1] is 1.1 (inactive); in [3], 6.63 (inactive); in assay [4] it was 1.29 (inactive); in [5], 0.577 (inactive); in [6] it was 0.526 (inactive); in [7], -0.204. Moreover, the z-score is 0.994 (inactive) in assay [8]; -1.56 (inactive) in [9]; 1.06 in [10]; 0.833 in assay [11]; 0.236 in assay [12]; 0.506 in [13]. Moreover, the z-score in [14] is -2.1; in assay [15], -3.02; in assay [16] it was 0.194; in [17], -0.131 (inactive); in assay [18], 0.045; in assay [19], -1.4. For the same molecule, the z-score in [20] is 0.537 (inactive). Besides, in [2], the composite z-score came out at 0.0013.
For the molecule `Cc1c(NC(=O)/C(C#N)=C/C=C/c2ccccc2)c(=O)n(-c2ccccc2)n1C`, the z-score in [1] is 0.813 (inactive); in assay [3] it was 1.96 (inactive); in [4] it was 0.379 (inactive); in assay [5], 0.0643 (inactive); in assay [6] it was 0.205 (inactive); in assay [7] it was -0.25. For the same molecule, the z-score in [8] was -0.328 (inactive); in assay [9], 0.0418 (inactive); in assay [10], 0.649; in [11], -0.864; in assay [12] it was 0.287; in assay [13] it was 0.458. Besides, the z-score in [14] is 0.142; in [15], 0.24; in [16] it was -1.05; in [17], -0.113 (inactive); in assay [18] it was 0.305; in assay [19] it was 0.56. Also, the z-score in [20] is -0.2 (inactive). The molecule further gave a composite z-score in assay [2] of -0.213.
For `Cn1c2c(c3ccccc31)C(=O)C1NC2C=CC1(C)C(=O)OCc1ccccc1` (stereo not given), the z-score in [1] is -1.14 (inactive); in assay [3] it was 0.395 (inactive); in assay [4] it was 0.896 (inactive); in assay [5], 0.808 (inactive); in [6], 0.484 (inactive); in assay [7] it was -0.495. The z-score in [8] was -0.343 (inactive); in [9], -1.52 (inactive); in [10] it was 1.31; in assay [11] it was -0.618; in assay [12] it was -0.0704; in assay [13] it was 0.583. Further, the z-score in assay [14] was -0.175; in [15] it was 0.0208; in [16], 0.603; in assay [17], -1.65 (inactive); in [18] it was -0.0327; in assay [19] it was 0.426. The z-score in [20] is -0.078 (inactive). The composite z-score in assay [2] turned out to be 0.125.
For the molecule `O=C(NCC(O)CO)[C@@]1(Cc2ccccc2)N=C(c2ccc(OCCCO)cc2)O[C@H]1c1ccccc1` (stereo not given in full), the z-score is 0.931 (inactive) in assay [1]; 19.8 (active) in [3]; 3.69 (inactive) in assay [4]; 1.88 (inactive) in assay [5]; 1.28 (inactive) in assay [6]; -0.142 in assay [7]. Besides, the z-score in assay [8] is -0.513 (inactive); in assay [9] it was 1.63 (inactive); in assay [10] it was 1.16; in assay [11], -0.125; in assay [12], 1.2; in assay [13], -0.266. Besides, the z-score is -1.93 in assay [14]; -0.0748 in [15]; 0.4 in [16]; 0.366 (inactive) in assay [17]; -0.392 in assay [18]; -0.223 in assay [19]. In [20], the z-score is 0.564 (inactive). In assay [2], this molecule returned a composite z-score of 0.828.
